From article PMC7862700, “An all-to-all approach to the identification of sequence-specific readers for epigenetic DNA modifications on cytosine”

Experiments:
Experiment in all cases: DAPPL (digital affinity profiling via proximity ligation, sequencing); 10 mM Tris-HCl pH 7.5, 50 mM NaCl, 1 mM DTT, 4% glycerol, room temperature, 30 min; GST-TFs on glutathione beads, 16-mer random dsDNA library, 0.1% formaldehyde crosslink after washing; high values mean tight binding
Conditions in all cases: protein: recombinant; tags: N-terminal GST; dsDNA, one strand shown
FLI1 = biological target: T1, FLI1 (Homo sapiens, UniProt Q01543 1-452)
T1 sequence: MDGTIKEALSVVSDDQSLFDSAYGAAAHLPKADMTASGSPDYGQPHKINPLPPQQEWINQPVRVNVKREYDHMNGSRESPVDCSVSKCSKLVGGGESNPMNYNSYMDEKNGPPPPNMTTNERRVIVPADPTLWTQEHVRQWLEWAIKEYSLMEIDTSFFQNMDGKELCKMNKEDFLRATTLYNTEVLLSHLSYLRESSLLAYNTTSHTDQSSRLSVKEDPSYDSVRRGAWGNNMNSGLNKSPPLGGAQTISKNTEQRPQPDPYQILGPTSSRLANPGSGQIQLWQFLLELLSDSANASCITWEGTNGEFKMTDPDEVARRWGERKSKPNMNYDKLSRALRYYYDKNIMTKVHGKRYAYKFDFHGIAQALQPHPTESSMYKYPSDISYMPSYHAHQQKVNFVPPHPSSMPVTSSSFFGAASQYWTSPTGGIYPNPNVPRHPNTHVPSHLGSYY
Method in brief: (§1)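 Human transcription factors fused to GST were expressed in yeast, captured on glutathione beads, given DNA barcodes and pooled with a GST-only negative control. Pools were incubated with 200 nmole of a 16-mer random double-stranded DNA library in Tris/NaCl/DTT/glycerol buffer at room temperature for 30 min. They were then washed, crosslinked with 0.1% formaldehyde, proximity-ligated (BsaI/T4 ligase, 1 h, 37 °C), PCR-amplified and sequenced on an Illumina NextSeq500. Binding signal is each 6-mer's read frequency for a factor divided by its frequency for the GST control.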

ELK1 = biological target: T2, ELK1 (Homo sapiens, UniProt P19419 1-428)
T2 sequence: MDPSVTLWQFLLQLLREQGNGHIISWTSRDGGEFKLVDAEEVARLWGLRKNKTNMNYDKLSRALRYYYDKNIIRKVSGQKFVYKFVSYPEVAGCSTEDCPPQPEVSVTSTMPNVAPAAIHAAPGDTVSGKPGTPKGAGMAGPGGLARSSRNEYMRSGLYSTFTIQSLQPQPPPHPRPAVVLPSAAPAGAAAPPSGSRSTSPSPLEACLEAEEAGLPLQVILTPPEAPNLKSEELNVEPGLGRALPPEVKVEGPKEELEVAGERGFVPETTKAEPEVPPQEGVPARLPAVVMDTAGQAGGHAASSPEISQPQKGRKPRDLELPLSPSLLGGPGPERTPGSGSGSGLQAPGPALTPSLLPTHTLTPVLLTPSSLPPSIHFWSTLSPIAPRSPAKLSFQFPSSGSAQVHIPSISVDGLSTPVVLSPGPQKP
Method in brief: as §1

GABPA = biological target: T3, GABPA (Homo sapiens, UniProt Q06546 1-454)
T3 sequence: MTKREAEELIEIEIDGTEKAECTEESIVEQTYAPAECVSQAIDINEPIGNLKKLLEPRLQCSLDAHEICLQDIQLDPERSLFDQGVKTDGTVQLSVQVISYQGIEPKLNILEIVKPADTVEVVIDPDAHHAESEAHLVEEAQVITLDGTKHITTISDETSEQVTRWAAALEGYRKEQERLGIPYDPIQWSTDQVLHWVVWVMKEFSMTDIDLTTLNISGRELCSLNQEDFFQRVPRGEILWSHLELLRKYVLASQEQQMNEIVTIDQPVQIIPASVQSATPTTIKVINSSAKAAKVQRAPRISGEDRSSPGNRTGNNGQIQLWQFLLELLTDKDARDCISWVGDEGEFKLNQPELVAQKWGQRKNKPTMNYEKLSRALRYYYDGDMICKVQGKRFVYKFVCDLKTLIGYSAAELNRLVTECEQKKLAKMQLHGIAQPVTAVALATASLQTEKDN
Method in brief: as §1

ERG = biological target: T4, ERG (Homo sapiens, UniProt P11308 1-479)
T4 sequence: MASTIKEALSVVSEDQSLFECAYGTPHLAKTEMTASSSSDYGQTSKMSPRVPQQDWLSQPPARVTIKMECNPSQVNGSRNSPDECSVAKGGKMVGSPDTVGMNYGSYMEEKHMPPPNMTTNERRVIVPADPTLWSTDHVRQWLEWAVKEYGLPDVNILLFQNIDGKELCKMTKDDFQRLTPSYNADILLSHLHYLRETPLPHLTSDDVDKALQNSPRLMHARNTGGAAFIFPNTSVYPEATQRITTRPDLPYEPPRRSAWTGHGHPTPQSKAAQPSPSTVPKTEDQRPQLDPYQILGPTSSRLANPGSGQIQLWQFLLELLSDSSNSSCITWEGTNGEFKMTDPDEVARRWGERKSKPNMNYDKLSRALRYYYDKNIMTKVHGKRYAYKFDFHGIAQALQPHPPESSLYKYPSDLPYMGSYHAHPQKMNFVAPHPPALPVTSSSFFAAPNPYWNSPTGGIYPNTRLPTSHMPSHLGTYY
Method in brief: as §1

ELF1 = ELF1 (Homo sapiens, UniProt P32519 1-619)
Method in brief: as §1

EHF = biological target: T5, EHF (Homo sapiens, UniProt Q9NZC4 1-300)
T5 sequence: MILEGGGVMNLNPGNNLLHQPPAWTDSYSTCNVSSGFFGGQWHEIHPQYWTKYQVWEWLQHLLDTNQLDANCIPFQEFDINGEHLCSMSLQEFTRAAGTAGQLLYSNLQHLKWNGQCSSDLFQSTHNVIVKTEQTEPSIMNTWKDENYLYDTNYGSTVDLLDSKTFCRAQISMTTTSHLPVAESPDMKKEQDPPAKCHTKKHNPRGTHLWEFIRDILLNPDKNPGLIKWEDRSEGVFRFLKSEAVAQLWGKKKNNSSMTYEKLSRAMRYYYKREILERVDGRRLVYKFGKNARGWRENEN
Method in brief: as §1

SPI1 = SPI1 (Homo sapiens, UniProt P17947 1-270)
Method in brief: as §1

SPIB = SPIB (Homo sapiens, UniProt Q01892 1-262)
Method in brief: as §1

ELK3 = biological target: T6, ELK3 (Homo sapiens, UniProt P41970 1-407)
T6 sequence: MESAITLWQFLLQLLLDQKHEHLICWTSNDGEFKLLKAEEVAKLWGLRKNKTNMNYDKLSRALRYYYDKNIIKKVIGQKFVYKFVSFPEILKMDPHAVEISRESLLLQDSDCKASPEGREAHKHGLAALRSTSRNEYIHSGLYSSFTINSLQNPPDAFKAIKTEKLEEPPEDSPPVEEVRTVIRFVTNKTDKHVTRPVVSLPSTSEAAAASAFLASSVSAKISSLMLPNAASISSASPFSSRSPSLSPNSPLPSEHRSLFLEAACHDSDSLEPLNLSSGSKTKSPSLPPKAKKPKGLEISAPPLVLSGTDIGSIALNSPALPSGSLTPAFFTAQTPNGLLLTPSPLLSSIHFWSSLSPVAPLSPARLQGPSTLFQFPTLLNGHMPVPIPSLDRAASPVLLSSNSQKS
Method in brief: as §1

Chain of SPIB (Q01892 whole entry): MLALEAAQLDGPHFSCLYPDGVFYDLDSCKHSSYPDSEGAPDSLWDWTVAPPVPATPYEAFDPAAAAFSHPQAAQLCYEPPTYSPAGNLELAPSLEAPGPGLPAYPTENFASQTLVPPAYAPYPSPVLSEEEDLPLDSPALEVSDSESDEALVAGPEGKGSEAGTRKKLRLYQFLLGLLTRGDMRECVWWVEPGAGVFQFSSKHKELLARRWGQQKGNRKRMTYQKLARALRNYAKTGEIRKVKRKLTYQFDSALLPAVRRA
Chain of ELF1 (P32519 whole entry): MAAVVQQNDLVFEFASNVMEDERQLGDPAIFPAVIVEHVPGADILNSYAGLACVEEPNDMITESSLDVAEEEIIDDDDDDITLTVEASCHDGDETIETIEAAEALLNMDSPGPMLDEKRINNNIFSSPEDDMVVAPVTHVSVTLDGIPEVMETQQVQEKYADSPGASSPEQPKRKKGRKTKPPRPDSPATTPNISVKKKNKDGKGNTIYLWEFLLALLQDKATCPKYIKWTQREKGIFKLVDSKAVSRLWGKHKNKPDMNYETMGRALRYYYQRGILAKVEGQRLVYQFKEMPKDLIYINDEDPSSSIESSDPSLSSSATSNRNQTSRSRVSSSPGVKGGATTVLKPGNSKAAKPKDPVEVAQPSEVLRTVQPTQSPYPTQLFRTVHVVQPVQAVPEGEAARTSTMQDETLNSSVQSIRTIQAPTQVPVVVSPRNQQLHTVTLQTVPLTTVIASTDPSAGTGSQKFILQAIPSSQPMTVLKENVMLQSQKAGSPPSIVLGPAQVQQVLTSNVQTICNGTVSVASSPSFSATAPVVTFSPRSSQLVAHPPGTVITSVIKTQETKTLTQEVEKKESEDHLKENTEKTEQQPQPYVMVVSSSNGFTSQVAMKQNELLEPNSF

With GATGGC the binding signal (FLI1) was 1.27 fold enrichment (6-mer frequency, TF over GST control), the binding signal (ELK1) was 1.36 fold enrichment (6-mer frequency, TF over GST control) and the binding signal (GABPA) was 1.34 fold enrichment (6-mer frequency, TF over GST control). The binding signal (ERG) was 1.3 fold enrichment (6-mer frequency, TF over GST control), the binding signal (ELF1) was 1.34 fold enrichment (6-mer frequency, TF over GST control) and the binding signal (EHF) was 1.33 fold enrichment (6-mer frequency, TF over GST control). For the same sequence, the binding signal (SPI1) was 1.37 fold enrichment (6-mer frequency, TF over GST control), the binding signal (SPIB) was 1.41 fold enrichment (6-mer frequency, TF over GST control) and the binding signal (ELK3) was 1.19 fold enrichment (6-mer frequency, TF over GST control).
